# Data reported in PMC4336329 (PLoS ONE, 2015).
# Out of some 310,000 compounds screened, about 14,000 (4.5%) showed an effect of 50% or more. Effects have a minus sign here. The sample holds strong results, similar compounds and a random draw of the others, so the mix is not that of the screen.
# Biological target: human ether-à-go-go-related gene (hERG) potassium channel (human, UniProt Q12809)
# Test: primary screen, population patch clamp on CHO cells stably expressing hERG; higher = less effect of the substance
# 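Note: peak tail current of the secondary pulse compared with the same well before compound.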
# Chain of human ether-à-go-go-related gene (hERG) potassium channel (Q12809 whole entry, looked up): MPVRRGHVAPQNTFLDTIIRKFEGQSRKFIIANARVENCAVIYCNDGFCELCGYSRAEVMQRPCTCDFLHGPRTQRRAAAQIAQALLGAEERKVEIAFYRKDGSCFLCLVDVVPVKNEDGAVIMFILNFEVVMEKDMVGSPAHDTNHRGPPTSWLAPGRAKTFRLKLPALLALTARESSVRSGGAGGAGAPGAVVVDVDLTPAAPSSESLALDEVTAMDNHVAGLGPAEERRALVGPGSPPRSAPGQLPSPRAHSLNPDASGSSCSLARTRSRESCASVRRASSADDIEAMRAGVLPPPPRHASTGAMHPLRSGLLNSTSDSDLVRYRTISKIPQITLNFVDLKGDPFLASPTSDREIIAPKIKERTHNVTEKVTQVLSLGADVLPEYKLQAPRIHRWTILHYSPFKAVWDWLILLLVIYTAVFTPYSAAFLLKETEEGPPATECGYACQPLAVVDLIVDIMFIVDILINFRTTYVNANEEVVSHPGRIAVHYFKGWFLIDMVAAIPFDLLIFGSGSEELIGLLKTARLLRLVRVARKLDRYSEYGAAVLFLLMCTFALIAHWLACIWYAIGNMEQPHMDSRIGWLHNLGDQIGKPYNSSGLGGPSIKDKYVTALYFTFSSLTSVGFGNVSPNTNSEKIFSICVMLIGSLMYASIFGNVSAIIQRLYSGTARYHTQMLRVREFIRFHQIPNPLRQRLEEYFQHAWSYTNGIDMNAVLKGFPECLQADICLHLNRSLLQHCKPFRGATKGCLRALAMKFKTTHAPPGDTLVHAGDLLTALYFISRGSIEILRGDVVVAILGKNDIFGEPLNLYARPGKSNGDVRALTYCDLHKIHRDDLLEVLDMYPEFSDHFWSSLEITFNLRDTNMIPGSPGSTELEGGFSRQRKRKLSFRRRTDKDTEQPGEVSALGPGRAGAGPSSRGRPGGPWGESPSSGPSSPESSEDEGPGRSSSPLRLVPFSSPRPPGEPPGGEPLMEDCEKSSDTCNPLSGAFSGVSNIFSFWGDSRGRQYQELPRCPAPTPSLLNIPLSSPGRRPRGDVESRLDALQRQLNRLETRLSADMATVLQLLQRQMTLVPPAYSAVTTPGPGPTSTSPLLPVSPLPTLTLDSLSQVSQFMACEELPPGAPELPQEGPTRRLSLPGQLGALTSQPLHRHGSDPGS
row,Structure (SMILES),"hERG current change (%, negative = inhibition) at 10uM [%]"
1,O=C(CN1N=C(c2ccccc2)CCC1=O)NCCN1CCc2ccccc2C1,-15.7
2,CN1CCN(C2=Cc3ccccc3Sc3cc(F)ccc32)CC1.O=C(O)/C=C\C(=O)O,-62.8
3,O=C(CN(C(=O)c1csnn1)c1cccc2ccccc12)NCc1ccccc1,0.271
4,O=C(CC1C(=O)NCCN1Cc1c(F)cccc1Cl)NCCCn1cccn1 (stereo not shown),10.8
5,CCCN(C(=O)CSCc1ccccc1C)c1c(N)n(Cc2ccccc2)c(=O)[nH]c1=O,-4.64
6,Cc1ccccc1-c1nc(CN2CCN(C(=O)c3ccco3)CC2)c(C)o1,-5.18
7,COC(=O)c1sc(S(=O)(=O)NCCC(=O)O)c(C(=O)OC)c1C,5.17
8,Cc1ccc(C)c(-c2cc(C(=O)NN3CCOCC3)c3ccccc3n2)c1,-17.1
9,OCC1(CO)COC(CCc2ccccc2)=N1,16.1
10,COc1ccc(CN2CCN(C(=O)c3cc(C4CC4)nn3-c3ccccc3)CC2)cc1F,-48.6
11,COc1ccc2cc3cc(C(=O)NCCN4CCc5ccccc5C4)sc3nc2c1,-32.9
12,CCc1ccc(NC(=O)COc2coc(CN3CCN(c4ccccc4)CC3)cc2=O)cc1,12.3
13,CCOC(=O)Nc1ccc2c(c1)N(C(=O)N(C)C)c1ccccc1CC2,-6.99
14,Cc1ccc2c(c1)/C(=C/c1ccc(F)cc1)C(=O)N2,10.5
15,COc1ccccc1N1CCN(C2CCCN(C(=O)c3oc(C)cc3C)C2)CC1 (stereo not shown),-47.9
16,COc1ccc(C(=O)CC(=O)C(=O)NCCc2cccc(C)c2)cc1,7.31
17,O=C(CSc1nc(N2CCOCC2)nc(N2CCOCC2)n1)Nc1ccccc1F,19.2
18,CC1(C)CC(=O)C2=C(C1)N(CC1CCCO1)C(=O)C2(NC(=O)c1cccnc1)C(F)(F)F (stereo not shown),9.64
19,Cc1nn(Cc2ccc(F)cc2Cl)c(C)c1[N+](=O)[O-],-1.01
20,COc1ccc(Nc2cc(C(=O)NCc3ccccn3)c3ccccc3n2)c(OC)c1,8.79
21,O=C(/C=C/c1cn(CC(O)CN2CCCCC2)c2ccccc12)c1cccs1 (stereo not shown),-54.4
22,Cn1c(=O)c2ncn(CC(=O)N=Nc3c(O)[nH]c4ccccc34)c2n(C)c1=O,20.7

row,Structure (SMILES),"hERG current change (%, negative = inhibition) at 10uM [%]"
1,CN(C)CCN(CC1CCCN(Cc2ccccc2F)C1)C(=O)c1ccc(F)cc1 (stereo not shown),3.46
2,CN(C)c1ccc(NC(=O)CN2CCN(CC(=O)Nc3ccc(F)cc3)CC2)cc1,-77.1
3,CCOc1ccc2oc(=O)cc(CN3CCN(Cc4ccccc4)CC3)c2c1,-56.7
4,CC[C@H](C)[C@H](NC(N)=O)C(=O)NCCc1ccc(OC)cc1,-0.532
5,CCOC(=O)c1c(C)[nH]c(C)c1S(=O)(=O)NCC1CCN(Cc2ccc(C)cc2)CC1,-60.2
6,COc1ccc(CN2CCC(c3nc4ccc(Cl)cc4[nH]3)CC2)cc1,-76.3
7,Cc1cc(C(=O)N/N=C/C=C/c2ccc(Br)cc2)n[nH]1,9.77
8,Cc1c(CN2CCN(CC(C)C)C(CCO)C2)[nH]c2ccc(Cl)cc12 (stereo not shown),-34.4
9,Cc1ccc(-c2nn(CC(=O)N3CCOCC3)c(=O)c3ccccc23)cc1S(=O)(=O)N(C)C,-22.6
10,COCCN1CC(C(=O)NCc2ncccc2C)CCC1=O (stereo not shown),22.6
11,Cc1c(C(N)=O)sc2nc(-c3ccccc3)cn12,1.01
12,O=C(CCNC(=O)c1ccc([N+](=O)[O-])cc1)Nc1cccc(S(=O)(=O)N2CCCCCC2)c1,-75.1
13,CCc1ccc(NC(=S)NC2CC3CCC(C2)N3Cc2ccco2)cc1 (stereo not shown),-45.5
14,CCCC1=NN(c2ccc([N+](=O)[O-])cc2)C(=O)/C1=C\N(C)C,-7.95
15,Cc1nc(COc2ccc(C(=O)NCc3ccccc3CN3CCCCC3)cc2)cs1,-52.5
16,COc1ccc(OC)c(C2=CC(=O)C[C@H](c3ccc4c(c3)OCO4)C2)c1,-10.6
17,Cc1ccsc1C(=O)NNC(=O)c1csc(N2CCOCC2)n1,12.7
18,COc1cccc(CN2CCN(CC(=O)NCCc3ccccc3)CC2)c1,-11.8
19,COc1ccc2c(C)c(CC(=O)N3CCN(C(=O)C4COc5ccccc5O4)CC3)c(=O)oc2c1C (stereo not shown),-53.7
20,Cc1ccc(NC(=O)NCCN2CCCCC2)cc1,-11
21,CCN1CCN(c2ncnc3sc(C)c(-c4ccccc4)c23)CC1,-57.1
